Experimental data reported in paper PMC11006913.
Changes are numbered by the printed parent chain.

Legend:
Test in all cases: PBM; 200 nM protein, PBS
Details in all cases: dsDNA, one strand shown
[1] = target: HOXB6 (Homo sapiens, UniProt P17509 132-218, K202E)
[2] = target: HOXA4 (Homo sapiens, UniProt Q00056 201-287, R217L)
[3] = target: HOXA4 (Homo sapiens, UniProt Q00056 201-287, W262F)
[4] = target: T1, VENTX (Homo sapiens, UniProt O95231 78-163, R121Q)
T1 sequence: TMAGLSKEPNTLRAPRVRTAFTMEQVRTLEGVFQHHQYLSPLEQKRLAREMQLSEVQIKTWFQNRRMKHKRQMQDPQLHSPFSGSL

[5] = target: ALX4 (Homo sapiens, UniProt Q9H161 200-286)
[6] = target: T2, PAX4 (Homo sapiens, UniProt O43316 9-242, R200K)
T2 sequence: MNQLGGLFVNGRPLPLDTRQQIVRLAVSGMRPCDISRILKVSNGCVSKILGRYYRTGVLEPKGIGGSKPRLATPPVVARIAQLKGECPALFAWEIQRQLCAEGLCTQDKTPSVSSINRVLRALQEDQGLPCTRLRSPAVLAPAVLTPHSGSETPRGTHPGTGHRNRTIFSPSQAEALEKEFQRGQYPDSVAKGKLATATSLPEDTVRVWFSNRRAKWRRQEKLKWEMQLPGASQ

[7] = target: PRRX1 (Homo sapiens, UniProt P54821 80-166, F113S)
[8] = target: T3, VENTX (Homo sapiens, UniProt O95231 78-163, Y115F)
T3 sequence: T1 sequence with Y38F, Q44R

[9] = target: HOXA2 (Homo sapiens, UniProt O43364 129-215, R185T)
[10] = target: HOXB4 (Homo sapiens, UniProt P17483 148-234, V174I)
[11] = target: T4, PAX4 (Homo sapiens, UniProt O43316 9-242, R200Q)
T4 sequence: T2 sequence with K192Q

[12] = target: HOXA2 (Homo sapiens, UniProt O43364 129-215, R185K)
[13] = target: T5, PAX4 (Homo sapiens, UniProt O43316 9-242, F177V)
T5 sequence: T2 sequence with F169V, K192R

[14] = target: MSX2 (Homo sapiens, UniProt P35548 130-214)
[15] = target: T6, PAX4 (Homo sapiens, UniProt O43316 9-242, F177Y)
T6 sequence: T2 sequence with F169Y, K192R

[16] = target: MSX2 (Homo sapiens, UniProt P35548 130-214, F161Y)
[17] = target: VAX1 (Homo sapiens, UniProt Q5SQQ9 86-172, T142I)
[18] = target: PRRX1 (Homo sapiens, UniProt P54821 80-166)
[19] = target: VAX1 (Homo sapiens, UniProt Q5SQQ9 86-172, K157R)
[20] = target: HOXB4 (Homo sapiens, UniProt P17483 148-234)
Sequence of HOXB4 (Homo sapiens, UniProt P17483 148-234) (P17483 148-234): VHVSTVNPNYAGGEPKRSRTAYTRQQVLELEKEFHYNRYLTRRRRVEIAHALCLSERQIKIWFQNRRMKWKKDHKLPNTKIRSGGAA

Sequence of VAX1 (Homo sapiens, UniProt Q5SQQ9 86-172, K157R) (Q5SQQ9 86-172 K157R): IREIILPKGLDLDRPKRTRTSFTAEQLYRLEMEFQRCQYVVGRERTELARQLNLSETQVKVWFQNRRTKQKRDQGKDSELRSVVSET
Sequence of ALX4 (Q9H161 200-286): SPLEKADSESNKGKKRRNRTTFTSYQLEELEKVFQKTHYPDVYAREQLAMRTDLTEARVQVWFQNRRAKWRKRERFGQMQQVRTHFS
Sequence of HOXA4 (Homo sapiens, UniProt Q00056 201-287, R217L) (Q00056 201-287 R217L): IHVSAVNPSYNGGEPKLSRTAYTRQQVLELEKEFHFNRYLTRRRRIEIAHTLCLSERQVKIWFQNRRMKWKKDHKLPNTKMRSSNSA
Sequence of HOXB4 (Homo sapiens, UniProt P17483 148-234, V174I) (P17483 148-234 V174I): as the sequence (P17483 148-234) above, with V27I counted along it
Sequence of PRRX1 (Homo sapiens, UniProt P54821 80-166, F113S) (P54821 80-166 F113S): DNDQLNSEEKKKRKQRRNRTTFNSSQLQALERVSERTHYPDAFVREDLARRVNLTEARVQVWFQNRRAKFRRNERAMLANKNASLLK
Sequence of VAX1 (Homo sapiens, UniProt Q5SQQ9 86-172, T142I) (Q5SQQ9 86-172 T142I): as the sequence (Q5SQQ9 86-172 K157R) above, with T57I, R72K counted along it
Sequence of HOXA2 (Homo sapiens, UniProt O43364 129-215, R185K) (O43364 129-215 R185K): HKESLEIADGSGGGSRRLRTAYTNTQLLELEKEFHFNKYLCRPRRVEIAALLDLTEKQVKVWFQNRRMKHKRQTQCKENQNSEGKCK
Sequence of HOXA4 (Homo sapiens, UniProt Q00056 201-287, W262F) (Q00056 201-287 W262F): as the sequence (Q00056 201-287 R217L) above, with L17R, W62F counted along it
Sequence of PRRX1 (Homo sapiens, UniProt P54821 80-166) (P54821 80-166): as the sequence (P54821 80-166 F113S) above, with S34F counted along it
Sequence of MSX2 (Homo sapiens, UniProt P35548 130-214, F161Y) (P35548 130-214 F161Y): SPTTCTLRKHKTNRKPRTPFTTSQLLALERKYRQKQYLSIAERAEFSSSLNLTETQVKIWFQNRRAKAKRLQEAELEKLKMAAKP
Sequence of HOXA2 (Homo sapiens, UniProt O43364 129-215, R185T) (O43364 129-215 R185T): as the sequence (O43364 129-215 R185K) above, with K57T counted along it
Sequence of MSX2 (Homo sapiens, UniProt P35548 130-214) (P35548 130-214): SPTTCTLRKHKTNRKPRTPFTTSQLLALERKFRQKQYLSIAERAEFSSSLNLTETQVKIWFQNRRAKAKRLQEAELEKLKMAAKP
Sequence of HOXB6 (P17509 132-218 K202E): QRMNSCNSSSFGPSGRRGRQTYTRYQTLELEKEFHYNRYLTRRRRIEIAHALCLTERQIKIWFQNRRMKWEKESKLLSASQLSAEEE

Question: Which binding signal [1] does the source give for CCCCGGCG here?
Answer: 9.01 upbm affinity estimate (log intensity, higher = more binding, comparable within an allelic series)

Question: And the binding signal [2]?
Answer: 9.73 upbm affinity estimate (log intensity, higher = more binding, comparable within an allelic series)

Question: And the binding signal [3]?
Answer: 9.94 upbm affinity estimate (log intensity, higher = more binding, comparable within an allelic series)

Question: What does the source list for ACCAATTA?
Answer: binding signal [4]: 12.2 upbm affinity estimate (log intensity, higher = more binding, comparable within an allelic series); binding signal [5]: 14.2 upbm affinity estimate (log intensity, higher = more binding, comparable within an allelic series); binding signal [6]: 11.6 upbm affinity estimate (log intensity, higher = more binding, comparable within an allelic series); binding signal [7]: 11.5 upbm affinity estimate (log intensity, higher = more binding, comparable within an allelic series); binding signal [8]: 11.8 upbm affinity estimate (log intensity, higher = more binding, comparable within an allelic series); binding signal [1]: 9.84 upbm affinity estimate (log intensity, higher = more binding, comparable within an allelic series); binding signal [9]: 12.8 upbm affinity estimate (log intensity, higher = more binding, comparable within an allelic series); binding signal [10]: 13.6 upbm affinity estimate (log intensity, higher = more binding, comparable within an allelic series); binding signal [11]: 12.1 upbm affinity estimate (log intensity, higher = more binding, comparable within an allelic series); binding signal [12]: 13.2 upbm affinity estimate (log intensity, higher = more binding, comparable within an allelic series); binding signal [13]: 10.5 upbm affinity estimate (log intensity, higher = more binding, comparable within an allelic series); binding signal [14]: 14.2 upbm affinity estimate (log intensity, higher = more binding, comparable within an allelic series); binding signal [15]: 10.8 upbm affinity estimate (log intensity, higher = more binding, comparable within an allelic series); binding signal [16]: 13.8 upbm affinity estimate (log intensity, higher = more binding, comparable within an allelic series); binding signal [17]: 12.4 upbm affinity estimate (log intensity, higher = more binding, comparable within an allelic series); binding signal [18]: 13.6 upbm affinity estimate (log intensity, higher = more binding, comparable within an allelic series); binding signal [19]: 12.7 upbm affinity estimate (log intensity, higher = more binding, comparable within an allelic series)

Question: TAATTGCA was tested. Which binding signal [4] did it give?
Answer: 11.8 upbm affinity estimate (log intensity, higher = more binding, comparable within an allelic series)

Question: And the binding signal [8]?
Answer: 11.6 upbm affinity estimate (log intensity, higher = more binding, comparable within an allelic series)

Question: What about the binding signal [1] of the same sequence?
Answer: 10 upbm affinity estimate (log intensity, higher = more binding, comparable within an allelic series)

Question: What about the binding signal [9] of the same sequence?
Answer: 12.7 upbm affinity estimate (log intensity, higher = more binding, comparable within an allelic series)

Question: What about the binding signal [2] of the same sequence?
Answer: 11.9 upbm affinity estimate (log intensity, higher = more binding, comparable within an allelic series)

Question: What about the binding signal [12] of the same sequence?
Answer: 13.4 upbm affinity estimate (log intensity, higher = more binding, comparable within an allelic series)

Question: What about the binding signal [14] of the same sequence?
Answer: 13.9 upbm affinity estimate (log intensity, higher = more binding, comparable within an allelic series)

Question: And the binding signal [16]?
Answer: 13.6 upbm affinity estimate (log intensity, higher = more binding, comparable within an allelic series)

Question: And the binding signal [17]?
Answer: 12.5 upbm affinity estimate (log intensity, higher = more binding, comparable within an allelic series)

Question: And the binding signal [19]?
Answer: 12.4 upbm affinity estimate (log intensity, higher = more binding, comparable within an allelic series)

Question: For GTAATTGA, which binding signal [20] is on record?
Answer: 13.1 upbm affinity estimate (log intensity, higher = more binding, comparable within an allelic series)

Question: And the binding signal [5]?
Answer: 13.8 upbm affinity estimate (log intensity, higher = more binding, comparable within an allelic series)

Question: And the binding signal [7]?
Answer: 11 upbm affinity estimate (log intensity, higher = more binding, comparable within an allelic series)

Question: And the binding signal [9]?
Answer: 12.5 upbm affinity estimate (log intensity, higher = more binding, comparable within an allelic series)

Question: What about the binding signal [2] of the same sequence?
Answer: 12 upbm affinity estimate (log intensity, higher = more binding, comparable within an allelic series)

Question: What about the binding signal [10] of the same sequence?
Answer: 13.8 upbm affinity estimate (log intensity, higher = more binding, comparable within an allelic series)

Question: What about the binding signal [12] of the same sequence?
Answer: 12.9 upbm affinity estimate (log intensity, higher = more binding, comparable within an allelic series)

Question: And the binding signal [14]?
Answer: 13.7 upbm affinity estimate (log intensity, higher = more binding, comparable within an allelic series)

Question: What about the binding signal [16] of the same sequence?
Answer: 13.4 upbm affinity estimate (log intensity, higher = more binding, comparable within an allelic series)

Question: And the binding signal [17]?
Answer: 12.4 upbm affinity estimate (log intensity, higher = more binding, comparable within an allelic series)

Question: And the binding signal [3]?
Answer: 11.2 upbm affinity estimate (log intensity, higher = more binding, comparable within an allelic series)

Question: What about the binding signal [18] of the same sequence?
Answer: 13.3 upbm affinity estimate (log intensity, higher = more binding, comparable within an allelic series)

Question: And the binding signal [19]?
Answer: 12.6 upbm affinity estimate (log intensity, higher = more binding, comparable within an allelic series)

Question: CAATTATG was tested. Which binding signal [20] did it give?
Answer: 13 upbm affinity estimate (log intensity, higher = more binding, comparable within an allelic series)

Question: What about the binding signal [5] of the same sequence?
Answer: 13.8 upbm affinity estimate (log intensity, higher = more binding, comparable within an allelic series)

Question: What about the binding signal [7] of the same sequence?
Answer: 11.3 upbm affinity estimate (log intensity, higher = more binding, comparable within an allelic series)

Question: And the binding signal [1]?
Answer: 9.97 upbm affinity estimate (log intensity, higher = more binding, comparable within an allelic series)

Question: And the binding signal [9]?
Answer: 12.5 upbm affinity estimate (log intensity, higher = more binding, comparable within an allelic series)

Question: What about the binding signal [10] of the same sequence?
Answer: 13.6 upbm affinity estimate (log intensity, higher = more binding, comparable within an allelic series)

Question: And the binding signal [14]?
Answer: 13.9 upbm affinity estimate (log intensity, higher = more binding, comparable within an allelic series)

Question: What about the binding signal [16] of the same sequence?
Answer: 13.5 upbm affinity estimate (log intensity, higher = more binding, comparable within an allelic series)

Question: What about the binding signal [18] of the same sequence?
Answer: 13.5 upbm affinity estimate (log intensity, higher = more binding, comparable within an allelic series)

Question: How did the binding signal [20] turn out when CCAATTAA was run?
Answer: 13 upbm affinity estimate (log intensity, higher = more binding, comparable within an allelic series)

Question: What about the binding signal [4] of the same sequence?
Answer: 12.2 upbm affinity estimate (log intensity, higher = more binding, comparable within an allelic series)

Question: What about the binding signal [5] of the same sequence?
Answer: 14.3 upbm affinity estimate (log intensity, higher = more binding, comparable within an allelic series)

Question: What about the binding signal [6] of the same sequence?
Answer: 11.8 upbm affinity estimate (log intensity, higher = more binding, comparable within an allelic series)

Question: And the binding signal [7]?
Answer: 11.6 upbm affinity estimate (log intensity, higher = more binding, comparable within an allelic series)

Question: And the binding signal [8]?
Answer: 11.8 upbm affinity estimate (log intensity, higher = more binding, comparable within an allelic series)

Question: What about the binding signal [1] of the same sequence?
Answer: 10 upbm affinity estimate (log intensity, higher = more binding, comparable within an allelic series)

Question: And the binding signal [9]?
Answer: 12.9 upbm affinity estimate (log intensity, higher = more binding, comparable within an allelic series)

Question: What about the binding signal [2] of the same sequence?
Answer: 12 upbm affinity estimate (log intensity, higher = more binding, comparable within an allelic series)

Question: What about the binding signal [10] of the same sequence?
Answer: 13.7 upbm affinity estimate (log intensity, higher = more binding, comparable within an allelic series)

Question: And the binding signal [11]?
Answer: 12.4 upbm affinity estimate (log intensity, higher = more binding, comparable within an allelic series)

Question: And the binding signal [12]?
Answer: 13.1 upbm affinity estimate (log intensity, higher = more binding, comparable within an allelic series)

Question: What about the binding signal [13] of the same sequence?
Answer: 10.6 upbm affinity estimate (log intensity, higher = more binding, comparable within an allelic series)

Question: What about the binding signal [14] of the same sequence?
Answer: 14.2 upbm affinity estimate (log intensity, higher = more binding, comparable within an allelic series)

Question: What about the binding signal [15] of the same sequence?
Answer: 11.1 upbm affinity estimate (log intensity, higher = more binding, comparable within an allelic series)

Question: And the binding signal [16]?
Answer: 13.8 upbm affinity estimate (log intensity, higher = more binding, comparable within an allelic series)

Question: What about the binding signal [17] of the same sequence?
Answer: 12.7 upbm affinity estimate (log intensity, higher = more binding, comparable within an allelic series)

Question: And the binding signal [3]?
Answer: 11.3 upbm affinity estimate (log intensity, higher = more binding, comparable within an allelic series)

Question: What about the binding signal [18] of the same sequence?
Answer: 13.6 upbm affinity estimate (log intensity, higher = more binding, comparable within an allelic series)

Question: And the binding signal [19]?
Answer: 13 upbm affinity estimate (log intensity, higher = more binding, comparable within an allelic series)
